Measured values from PubChem BioAssay (Tox21).
Results filed as inconclusive are left out. Entries that show only a call come without a potency. Some structures have more than one record in an assay (separate samples or runs), and their calls can disagree. Activity calls are given as the source filed them. Unless noted, the call rests on the fitted dose curve.

experiment: qHTS assay to identify small molecule agonists of the NFkB signaling pathway - cell viability counter screen (AID 1159515); conditions: NFkB-bla ME-180 viability, CellTiter-Glo luminescence, 5 h; series mostly up to 61 µM; further: nearly all actives have a fitted effect of over 55% in size
How it was run: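 Multiplexed viability readout: after the 5 hr compound exposure and 1.5 hr FRET substrate step, CellTiter-Glo reagent went into the same NFkB-bla ME-180 wells; ATP luminescence was measured after 30 min at room temperature.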
Potency means the concentration at half of the fitted maximal effect.

Row | Structure (SMILES) | Potency
1 | O=C(Nc1ccc(Oc2ccc(Cl)cc2)c(Cl)c1)c1cc(I)cc(I)c1O | inactive
2 | Cc1cc(C2CCCCC2)n(O)c(=O)c1 | 5.35 µM (active)
3 | CCCCC(CC)COC(=O)c1ccccc1C(=O)O (configuration not stated) | inactive
4 | CCc1cc(Cc2cc(CC)c(N)c(CC)c2)cc(CC)c1N | 49 µM (active)
5 | CC1(C)CCC(C)(C)c2cc(C(=O)Nc3ccc(C(=O)O)cc3)ccc21 | inactive
6 | COc1cccc2c1C(=O)c1c(O)c3c(c(O)c1C2=O)C[C@@](O)(C(=O)CO)C[C@@H]3O[C@H]1C[C@H](N)[C@H](O[C@@H]2CCCCO2)[C@H](C)O1 | inactive
7 | CNc1ccc(O)cc1 | 48.9 µM (active)
8 | CCN1/C(=C/C=C/c2sc3ccccc3[n+]2CC)Sc2ccccc21 | inactive
9 | CCOC(=O)c1nc(C(Cl)(Cl)Cl)n(-c2ccc(Cl)cc2Cl)n1 | inactive
10 | CC(=O)N1CCN(c2ccc(OC[C@H]3CO[C@](Cn4ccnc4)(c4ccc(Cl)cc4Cl)O3)cc2)CC1 | 61.6 µM (active)
11 | COc1cc(-c2nc(NC(=O)c3cc4cc(C)cc(C)c4n3CC(=O)O)sc2CCC2CCCCC2)c(OC)cc1Cl | 10 µM (active)
12 | N#CSc1ccc(N)c([N+](=O)[O-])c1 | inactive
13 | OCc1c[nH]c2ccccc12 | inactive
14 | C[C@H](CCC(=O)O)[C@H]1CC[C@H]2[C@@H]3CC[C@@H]4C[C@H](O)CC[C@]4(C)[C@H]3CC[C@]12C | 49 µM (active)
15 | CCC(C)Nc1ccc(NC(C)CC)cc1 (configuration not stated) | 44.5 µM (active)
16 | C=CC(=O)OCCn1c(=O)n(CCOC(=O)C=C)c(=O)n(CCOC(=O)C=C)c1=O | inactive
17 | CCCCCCCCS(=O)C(C)Cc1ccc2c(c1)OCO2 (configuration not stated) | inactive
18 | O=C(OC[C@H]1O[C@@H](OC(=O)c2cc(O)c(O)c(OC(=O)c3cc(O)c(O)c(O)c3)c2)[C@H](OC(=O)c2cc(O)c(O)c(OC(=O)c3cc(O)c(O)c(O)c3)c2)[C@@H](OC(=O)c2cc(O)c(O)c(OC(=O)c3cc(O)c(O)c(O)c3)c2)[C@@H]1OC(=O)c1cc(O)c(O)c(OC(=O)c2cc(O)c(O)c(O)c2)c1)c1cc(O)c(O)c(OC(=O)c2cc(O)c(O)c(O)c2)c1 | inactive

Row | Structure (SMILES) | Potency
19 | Cc1c(C)c2c(c(C)c1OC(=O)CCC(=O)O)CC[C@@](C)(CCC[C@H](C)CCC[C@H](C)CCCC(C)C)O2 | inactive
20 | CCCC(=O)OC[C@@H](OC(=O)CCC)[C@@H](OC(=O)CCC)[C@H](Cn1c2nc(=O)[nH]c(=O)c-2nc2cc(C)c(C)cc21)OC(=O)CCC | inactive
21 | Oc1ccc2cc(SSc3ccc4cc(O)ccc4c3)ccc2c1 | inactive
22 | Oc1ccc(C2(c3ccc(O)cc3)CC3CC2C2CCCC32)cc1 (configuration not stated) | 52.8 µM (active)
23 | CCCCCCCCCCCCCCCC(=O)OC[C@H](O)[C@H]1OC(=O)C(O)=C1O | inactive
24 | O=C1C=CC(=O)N1 | inactive
25 | O=C(Oc1cccc2cccnc12)c1ccccc1 | 2.39 µM (active)
26 | Cc1ccc(O)c2ncccc12 | 6.01 µM (active)
27 | O=[N+]([O-])c1cc(Cl)c(Cl)c(Cl)c1Cl | inactive
28 | CC[C@@]1(O)C(=O)OCc2c1cc1n(c2=O)Cc2cc3c(CN(C)C)c(O)ccc3nc2-1 | inactive
29 | Clc1ccc2nsnc2c1NC1=NCCN1 | inactive
30 | O=Cc1cc(O)ccc1Br | inactive
31 | Nc1cc(C(F)(F)F)ccc1S | inactive
32 | O=CC=C(c1ccccc1)c1ccccc1 | inactive
33 | CN(C)c1ccc(SC#N)cc1 | 17.4 µM (active)
34 | C/C(=C(/OCCOc1ccc(Cl)cc1)c1ccc(Cl)cc1Cl)n1ccnc1 | inactive
35 | CN(C)C(=O)C1(N2CCCCC2)CCN(CC[C@@]2(c3ccc(Cl)c(Cl)c3)CN(C(=O)c3ccccc3)CCO2)CC1 | 51.3 µM (active)
36 | CSc1cnc(C)cn1 | inactive

experiment: qHTS assay to identify small molecule antagonists of the retinoid-related orphan receptor gamma (ROR-gamma) signaling pathway - cell viability counter screen (AID 1159520; active means well fitted cell-killing curve with a large enough effect in the repeat runs; further: nearly all actives have a fitted effect of over 50% in size); conditions: Tet-on RORgamma CHO cells viability, ATP luminescence, 16 h; series mostly up to 92.4 µM
How it was run: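 Tet-on ROR gamma CHO cells (1,000/well) were plated 4 hr, given compounds in DMSO for 2 hr at 37 C, then induced with 1 uM final doxycycline for 16 hr. Viability was read as ATP by CellTiter-Glo luminescence after 30 min.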

Row | Structure (SMILES) | Potency | activity, negative = cytotoxicity
37 | CCCCC(CC)COC(=O)c1ccccc1C(=O)O (configuration not stated) | inactive | –
38 | COc1cccc2c1C(=O)c1c(O)c3c(c(O)c1C2=O)C[C@@](O)(C(=O)CO)C[C@@H]3O[C@H]1C[C@H](N)[C@H](O[C@@H]2CCCCO2)[C@H](C)O1 | 5.31 µM (active) | –
39 | CNc1ccc(O)cc1 | 7.68 µM (active) | –
40 | CCN1/C(=C/C=C/c2sc3ccccc3[n+]2CC)Sc2ccccc21 | 11.6 µM (active) | –
41 | COc1cc(-c2nc(NC(=O)c3cc4cc(C)cc(C)c4n3CC(=O)O)sc2CCC2CCCCC2)c(OC)cc1Cl | 39.7 µM (active) | –
42 | OCc1c[nH]c2ccccc12 | inactive | –
43 | C[C@H](CCC(=O)O)[C@H]1CC[C@H]2[C@@H]3CC[C@@H]4C[C@H](O)CC[C@]4(C)[C@H]3CC[C@]12C | 60.9 µM (active) and inactive | –
44 | CCC(C)Nc1ccc(NC(C)CC)cc1 (configuration not stated) | 31.2 µM (active) | –
45 | C=CC(=O)OCCn1c(=O)n(CCOC(=O)C=C)c(=O)n(CCOC(=O)C=C)c1=O | inactive | –
46 | CCCCCCCCS(=O)C(C)Cc1ccc2c(c1)OCO2 (configuration not stated) | inactive | –
47 | O=C(OC[C@H]1O[C@@H](OC(=O)c2cc(O)c(O)c(OC(=O)c3cc(O)c(O)c(O)c3)c2)[C@H](OC(=O)c2cc(O)c(O)c(OC(=O)c3cc(O)c(O)c(O)c3)c2)[C@@H](OC(=O)c2cc(O)c(O)c(OC(=O)c3cc(O)c(O)c(O)c3)c2)[C@@H]1OC(=O)c1cc(O)c(O)c(OC(=O)c2cc(O)c(O)c(O)c2)c1)c1cc(O)c(O)c(OC(=O)c2cc(O)c(O)c(O)c2)c1 | – | -4.77% [at 19 µM] (inactive)
48 | Cc1c(C)c2c(c(C)c1OC(=O)CCC(=O)O)CC[C@@](C)(CCC[C@H](C)CCC[C@H](C)CCCC(C)C)O2 | 27.6 µM (active) | –
49 | CCCC(=O)OC[C@@H](OC(=O)CCC)[C@@H](OC(=O)CCC)[C@H](Cn1c2nc(=O)[nH]c(=O)c-2nc2cc(C)c(C)cc21)OC(=O)CCC | inactive | –
50 | Oc1ccc2cc(SSc3ccc4cc(O)ccc4c3)ccc2c1 | 48.6 µM (active) | –
51 | Oc1ccc(C2(c3ccc(O)cc3)CC3CC2C2CCCC32)cc1 (configuration not stated) | 52.3 µM (active) | –
52 | CCCCCCCCCCCCCCCC(=O)OC[C@H](O)[C@H]1OC(=O)C(O)=C1O | inactive | –
53 | O=C1C=CC(=O)N1 | 12.5 µM (active) | –
54 | O=C(Oc1cccc2cccnc12)c1ccccc1 | inactive | –
55 | Cc1ccc(O)c2ncccc12 | 21.1 µM (active) | –
56 | O=[N+]([O-])c1cc(Cl)c(Cl)c(Cl)c1Cl | inactive | –
57 | CC[C@@]1(O)C(=O)OCc2c1cc1n(c2=O)Cc2cc3c(CN(C)C)c(O)ccc3nc2-1 | 2.11 µM (active) | –
58 | Clc1ccc2nsnc2c1NC1=NCCN1 | inactive | –
59 | CN(C)c1ccc(SC#N)cc1 | inactive | –
60 | C/C(=C(/OCCOc1ccc(Cl)cc1)c1ccc(Cl)cc1Cl)n1ccnc1 | inactive | –
61 | CN(C)C(=O)C1(N2CCCCC2)CCN(CC[C@@]2(c3ccc(Cl)c(Cl)c3)CN(C(=O)c3ccccc3)CCO2)CC1 | 50.9 µM (active) | –
62 | CSc1cnc(C)cn1 | inactive | –
